Compound activity (PubChem)
LDHA block = inhibitors of human lactate dehydrogenase A; activity change, % (values are at about 110 or 230 µM); purified LDHA, NADH/diaphorase-resazurin fluorescence; stronger effect = lower value; hit rate 0.15% among 480,000; P00338; in the data active = activity change below about -30%; inconclusive = mostly about -25% to -30%;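 note: plate controls were DMSO wells for no effect and wells without enzyme for full effect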
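Human LDH5 at 2 nM final in Tris HCl pH 7.4 with 0.06 mM NADH and 0.2 mM pyruvate, reacted 5 minutes at room temperature. Remaining NADH coupled via diaphorase/resazurin; resorufin fluorescence read at 0 and 20 minutes, normalized to enzyme-free and DMSO wells.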
ClpP mod = qHTS Assay for Activators of ClpP; Potency, µM (titrated, usually from 57.5 µM), inactives show at the top dose activity change, negative = active; AID 651965, 2013; hit rate 1.9% among 340,000; ATP-dependent Clp protease proteolytic subunit (Bacillus subtilis (strain 168)), P80244; purified B. subtilis ClpP, FRET peptide cleavage, 20 min; active = well fitted falling curve with a large enough effect; inconclusive = small, poorly fitted or top-dose-only effect; inactive = no such curve, though single readings can be large or run the other way; note: potency is the fitted concentration of half-maximal effect; the source files actives as falling curves though it sought activators and does not explain the sign; nearly all actives have a fitted effect of over 65% in size
Target sequence (P80244 whole entry, looked up): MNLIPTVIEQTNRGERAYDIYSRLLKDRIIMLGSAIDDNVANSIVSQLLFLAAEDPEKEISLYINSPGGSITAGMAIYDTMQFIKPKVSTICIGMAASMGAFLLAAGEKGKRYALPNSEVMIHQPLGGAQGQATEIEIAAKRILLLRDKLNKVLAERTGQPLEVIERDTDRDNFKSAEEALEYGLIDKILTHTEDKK
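Buffer: 100 mM Tris/HCl pH8, 100 mM KCl, 0.05% low protease BSA, 2.5% glycerol, 0.01% Tween-20. ClpP 10 microg/mL final; 20 min RT; delta FRET normalized to ADEP and DMSO controls.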
GLP-1R agonist = activates the human GLP-1 receptor; hit rate 0.007% among 380,000; HEK293 GLP-1R CRE-luciferase, luminescence, 4-6 h; cells express a hypersensitive GLP-1R form; P43220; Potency, µM (highest dose often 45.6 µM), without a hit: at the top dose activation, hits mostly activators; note: potency is the fitted concentration of half-maximal effect; % of control where 0% means no effect
Target sequence (P43220 whole entry, looked up): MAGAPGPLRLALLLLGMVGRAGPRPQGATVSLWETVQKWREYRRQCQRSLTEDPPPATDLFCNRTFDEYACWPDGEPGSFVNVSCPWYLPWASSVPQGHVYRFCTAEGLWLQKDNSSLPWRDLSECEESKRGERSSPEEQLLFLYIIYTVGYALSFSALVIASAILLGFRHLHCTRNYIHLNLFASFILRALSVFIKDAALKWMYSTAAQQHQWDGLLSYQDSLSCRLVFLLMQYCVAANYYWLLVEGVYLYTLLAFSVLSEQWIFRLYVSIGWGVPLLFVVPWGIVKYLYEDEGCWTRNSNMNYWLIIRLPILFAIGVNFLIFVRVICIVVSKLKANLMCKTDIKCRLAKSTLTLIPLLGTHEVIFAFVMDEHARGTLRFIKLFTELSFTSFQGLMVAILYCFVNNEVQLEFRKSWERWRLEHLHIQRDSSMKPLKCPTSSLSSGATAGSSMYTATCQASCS
GLP1R cytotox = cytotoxic in the GLP-1 receptor inverse agonist counter-screen | HEK293 cAMP-luciferase reporter cells, luminescence, 24 h | Potency, µM (top dose mostly 38.3 µM), without a hit: at the top dose activity change, negative = inhibition, usual class: inhibitors | hit rate 0.13% among 410,000 | AID 624418;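 note: loss of luciferase light is scored as toxicity; potency is the fitted concentration of half-maximal effect; % is set by controls: 0 for no effect and ±100 for the full control effect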
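MLSMR compounds, 24 hr on cells at 37 deg C/5% CO2; luminescence after luciferase reagent (12 min RT). Inhibition counted as the undesired cytotoxic outcome.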
p53 reactivator = mutant p53 re-activation in reporter cells; Potency, µM (series often up to 92.2 µM), inactives show top-dose activity change, positive = activation, most hits filed as activators; H1299 p53-A138V BP100-luciferase reporter, luminescence, 24 h; AID 504706; hit rate 0.063% among 320,000; note: potency is the fitted concentration of half-maximal effect; % of control where 0% means no effect; nearly all actives have a fitted effect of over 45% in size
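p53-null H1299 cells stably carrying temperature-sensitive p53-A138V and a BP100-luciferase reporter were pinned with compounds (4-point, 1:5 series) and held 24 hrs at 37 deg C. Luminescence was read 10 min after detection reagent.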
GLP1R inv ag = GLP-1 receptor (human) inverse agonism | hit rate 1.6% among 410,000 | P43220 | Potency, µM (titrated, usually from 38.3 µM), inactives show at the top dose activity change, negative = inhibition, hits mostly inhibitors | HEK293 GLP-1R CRE-luciferase, luminescence, 24 h; GLP-1R form is constitutively active; note: potency is the fitted concentration of half-maximal effect; % is set by controls: 0 for no effect and ±100 for the full control effect; nearly all actives have a fitted effect of over 55% in size
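Seeding at 200 cells/uL, 12 h culture, 24 hr compound treatment, then luciferase reagent and a luminescence read; cells are HEK293 stably expressing a constitutively active GLP-1R plus cAMP-responsive luciferase.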
ClpP validation = Bacillus subtilis ClpP inhibition, validated hit; shares compounds with ClpP mod; purified B. subtilis ClpP, FRET-FV substrate cleavage, 20 min; Potency, µM (highest dose often 57.5 µM), for inactives: at the highest dose activity change, negative = inhibition, usual class: inhibitors; hit rate 40% among 470; note: potency is the fitted concentration of half-maximal effect; % is set by controls: 0 for no effect and ±100 for the full control effect; nearly all actives have a fitted effect of over 70% in size
Numbers without * were called inactive; ? = inconclusive; · = not tested or not shown; [ ] = another dose, or the depositor's remark. An excerpt weighted towards active compounds, which were near 2.9% of everything screened. Unless noted, calls come from the whole dose curve; as a rule, active = well fitted curve in the direction sought with a large enough effect; inconclusive = small, poorly fitted or top-dose-only effect, or another doubt; inactive = no such curve, though single readings can be large; an effect the other way counts as inactive or inconclusive.

SMILES	LDHA block	ClpP mod	GLP-1R agonist	GLP1R cytotox	p53 reactivator	GLP1R inv ag	others
CCC(C)NC(=O)c1cc2cc3ccc(OC)cc3nc2s1 (configuration not stated)	-8	10µM*	-4%	-6%	13%	0%	ClpP validation=14µM*
CCOc1ccc(OCC)c(NC(=O)CN(c2ccc(OC)cc2)S(=O)(=O)c2c(C)noc2C)c1	-4	0%	-2%	-3%	2%	?
CCOC(=O)c1ccccc1NC(=O)N1CCCC(CN2CCc3ccccc3C2)C1 (configuration not stated)	-4	·	·	·	·	·
CC(C)c1nc2oc3c(NCC4CCCO4)ncnc3c2c2c1COC(C)(C)C2 (configuration not stated)	12	7.1µM*	5%	-5%	17%	41%	ClpP validation=22µM*
O=C(Nc1nnc(-c2ccncc2)s1)C1CCCO1 (configuration not stated)	-3	6.3µM*	-3%	-10%	?	9%	ClpP validation=12µM*
COc1ccc(CN(C(=O)c2cccs2)c2ccccc2C(=O)O)cc1	-7	1%	-2%	3%	-1%	-12%
CCOC(=O)C1CCCN(c2ncnc3c2oc2ccccc23)C1 (configuration not stated)	0	352%	20%	-8%	?	22%	ClpP validation=-2%
Cc1nc(-c2ccccc2)ccc1C(=O)O	-4	·	-1%	-10%	6%	12%
O=C(CCOc1ccccc1)Nc1ccc(Br)cc1	0	7.9µM*	1%	-15%	·	?	ClpP validation=0%
COc1ccc(C#Cc2c(-c3ccsc3)oc3ccc(-c4cc(OC)c(OC)c(OC)c4)cc23)cc1	1	45%	-4%	0%	·	27%	ClpP validation=?
COc1ccc(OC)c(C2C(C(C)=O)=C(O)C(=O)N2CCC(=O)O)c1 (configuration not stated)	1	-2%	-9%	0%	-1%	3%
COc1ccc(/C=C/C(=O)Nc2cccc(S(=O)(=O)N3CCOCC3)c2)cc1OC	7	28µM*	-4%	14%	-3%	-1%
Cc1cccc(N2C(=O)CC(N3CCN(c4ccccn4)CC3)C2=O)c1 (configuration not stated)	-14	·	9%	-3%	7%	2%
COc1ccc(-c2oc3ncn4nc(COc5ccc(Cl)cc5)nc4c3c2-c2ccc(OC)cc2)cc1	-3	35%	·	7%	·	3%	ClpP validation=?
COc1ccc(Br)cc1CSC(=N)N	-2	·	-2%	-5%	13%	?
CCOc1ccc(CC(=O)Nc2c(C(=O)Nc3ccc(OC)cc3OC)oc3ccccc23)cc1	-2	31%	0%	1%	·	8%	ClpP validation=19µM*
O=C(Nc1cccnc1)c1ccc(COc2ccccc2Cl)o1	-9	0%	6%	-9%	2%	-3%
O=C(C[C@@H]1C/C=C\C[C@H](NC(=O)OCC2c3ccccc3-c3ccccc32)C(=O)OC[C@H]2CCCN2C1=O)N[C@@H](CO)Cc1ccccc1	0	-1%	4%	-15%	-9%	-14%
O=C(/C=C/c1ccc2ccccc2n1)N1CCN(S(=O)(=O)c2ccc(F)cc2)CC1	-5	-4%	4%	-28%	2%	?
CCOc1ccc(NC(=O)CC2C(=O)N(c3ccc(Cl)cc3)C(=O)N2Cc2cccs2)cc1 (configuration not stated)	-16	-1%	·	1%	·	5%
COc1ccc(-c2cc(C(=O)NCCc3ccccc3)c3c(-c4ccccc4)[nH]nc3n2)cc1OC	3	395%	·	3%	·	2%	ClpP validation=24µM*
CC(NC(=O)c1ccccc1NS(=O)(=O)c1ccc(CCC(=O)O)cc1)c1ccccc1 (configuration not stated)	-5	28µM*	-14%	-1%	15%	-2%
O=C(Nc1nc2nc(-c3ccccc3)cc(-c3ccccc3)n2n1)c1ccco1	-9	7.9µM*	0%	-6%	-14%	?	ClpP validation=12µM*
Cc1ccc(-c2nnc(-c3ccccc3S(=O)(=O)Cc3ccc(Cl)cc3)o2)cc1	2	65%	-1%	-6%	0%	2%	ClpP validation=14µM*
CCOC(=O)N1CCN(C(=O)c2ccc(S(=O)(=O)Nc3ccc(C)cc3)cc2)CC1	-7	115%	0%	4%	-4%	1%	ClpP validation=-1%
SMILES	LDHA block	ClpP mod	GLP-1R agonist	GLP1R cytotox	p53 reactivator	GLP1R inv ag	others
Cc1ccc(-n2c(-c3ccco3)nc3nc4ccccc4nc32)cc1F	0	2.8µM*	-1%	58%	2%	-2%	ClpP validation=?
CC1SCC(=NOCc2c(Cl)cccc2Cl)CS1 (configuration not stated)	1	·	7%	-1%	6%	?
COc1ccccc1NC(=O)c1oc2ccccc2c1NC(=O)c1ccco1	2	148%	-11%	1%	7%	0%	ClpP validation=22µM*
CCOC(=O)c1c(NC(=O)c2ccc(S(=O)(=O)N3CCC(C)CC3)cc2)sc2c1CCN(C)C2	-3	79%	·	75%	·	?	ClpP validation=?
COCCCn1c(C(=O)NCCN2CCOCC2)cc2c(=O)n3cccc(C)c3nc21	-9	3.2µM*	2%	64%	-11%	103%	ClpP validation=24µM*
CCOC(=O)Cn1c(-c2ccccn2)nc2ccccc21	-12	28µM*	0%	7%	-1%	20%
Cc1ccc(S(=O)(=O)N(C)C)cc1NC(=O)COC(=O)COc1ccc2c(C)cc(=O)oc2c1	1	88%	-7%	-13%	-2%	12%	ClpP validation=-24%
Cc1c(C)n(CC(O)CN2CCOCC2)c2ccccc12 (configuration not stated)	-11	-16%	2%	0%	-2%	-2%
O=C(COC(=O)Cn1nnc(-c2ccccc2)n1)Nc1ccccc1Br	0	·	5%	-12%	-6%	-10%
Cc1cc(C)cc(C(=O)N(Cc2ccco2)c2c(N)n(Cc3ccccc3)c(=O)[nH]c2=O)c1	-10	10µM*	-3%	-16%	-3%	1%	ClpP validation=-1%
CN(C)c1cccc(C(=O)Nc2ccc(-c3nc4ccccc4s3)cc2)c1	-12	3.5µM*	·	1%	·	?	ClpP validation=-1%
COc1ccc2nc3n(c(=O)c2c1)-c1cc2ccccc2cc1C(=O)NC3Cc1ccccc1 (configuration not stated)	4	5.6µM*	-3%	-11%	·	?	ClpP validation=?
CCOc1cc(C2NN=C(c3ccccc3)S2)ccc1OCc1ccccc1Cl (configuration not stated)	5	3.5µM*	-3%	-6%	19%	?	ClpP validation=?
CCOC(=O)CSC1=C(C#N)C(c2ccccc2)C(C(C)=O)=C(C)N1 (configuration not stated)	5	-3%	13%	73%	-1%	9%
